# Measurements from paper PMC7862700, “An all-to-all approach to the identification of sequence-specific readers for epigenetic DNA modifications on cytosine”.
# Legend:
# Experiment in all cases: DAPPL (digital affinity profiling via proximity ligation, sequencing); 10 mM Tris-HCl pH 7.5, 50 mM NaCl, 1 mM DTT, 4% glycerol, room temperature, 30 min; GST-TFs on glutathione beads, 16-mer random dsDNA library, 0.1% formaldehyde crosslink after washing; high values mean tight binding
# FEV = target: T1, FEV (Homo sapiens, UniProt Q99581 1-238); details: protein: recombinant; tags: N-terminal GST; dsDNA, one strand shown
# T1 sequence: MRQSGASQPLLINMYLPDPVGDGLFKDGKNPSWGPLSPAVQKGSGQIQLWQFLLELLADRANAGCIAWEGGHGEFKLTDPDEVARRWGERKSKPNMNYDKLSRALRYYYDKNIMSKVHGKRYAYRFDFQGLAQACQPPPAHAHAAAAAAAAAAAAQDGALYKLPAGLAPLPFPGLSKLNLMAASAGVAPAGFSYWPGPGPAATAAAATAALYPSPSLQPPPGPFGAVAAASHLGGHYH
# In short: (§1)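 Binding signal is defined as a hexamer's read frequency for one factor over its frequency for the tag-only sample. To obtain reads, GST-fused human transcription factors were expressed in yeast, captured on glutathione beads, barcoded with DNA and pooled with that sample. Pools met 200 nmole of a 16-mer random double-stranded DNA library in Tris/NaCl/DTT/glycerol buffer for 30 min at room temperature before washing, 0.1% formaldehyde crosslinking, proximity ligation (BsaI/T4 ligase, 1 h, 37 °C), PCR and Illumina NextSeq500 sequencing.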
# ETV5 = ETV5 (Homo sapiens, UniProt P41161 1-510); details: protein: recombinant; tags: N-terminal GST; dsDNA, one strand shown
# Sequence of ETV5 (P41161 whole entry): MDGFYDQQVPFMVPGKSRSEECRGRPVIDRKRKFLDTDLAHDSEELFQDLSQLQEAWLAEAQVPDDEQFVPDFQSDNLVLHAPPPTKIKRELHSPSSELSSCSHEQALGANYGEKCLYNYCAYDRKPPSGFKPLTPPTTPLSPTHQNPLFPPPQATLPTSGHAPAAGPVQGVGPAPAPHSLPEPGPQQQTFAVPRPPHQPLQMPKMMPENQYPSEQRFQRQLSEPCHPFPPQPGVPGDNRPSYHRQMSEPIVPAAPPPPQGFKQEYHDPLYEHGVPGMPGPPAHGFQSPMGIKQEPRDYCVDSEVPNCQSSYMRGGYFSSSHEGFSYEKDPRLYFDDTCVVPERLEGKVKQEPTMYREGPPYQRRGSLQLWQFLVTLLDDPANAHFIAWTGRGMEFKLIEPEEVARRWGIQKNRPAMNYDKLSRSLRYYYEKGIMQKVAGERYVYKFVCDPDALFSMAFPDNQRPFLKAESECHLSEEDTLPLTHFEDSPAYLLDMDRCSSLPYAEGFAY
# In short: as §1
# HSF1 = HSF1 (Homo sapiens, UniProt Q00613 1-529); details: protein: recombinant; tags: N-terminal GST; chain copies: 3; dsDNA, one strand shown
# Sequence of HSF1 (Q00613 whole entry): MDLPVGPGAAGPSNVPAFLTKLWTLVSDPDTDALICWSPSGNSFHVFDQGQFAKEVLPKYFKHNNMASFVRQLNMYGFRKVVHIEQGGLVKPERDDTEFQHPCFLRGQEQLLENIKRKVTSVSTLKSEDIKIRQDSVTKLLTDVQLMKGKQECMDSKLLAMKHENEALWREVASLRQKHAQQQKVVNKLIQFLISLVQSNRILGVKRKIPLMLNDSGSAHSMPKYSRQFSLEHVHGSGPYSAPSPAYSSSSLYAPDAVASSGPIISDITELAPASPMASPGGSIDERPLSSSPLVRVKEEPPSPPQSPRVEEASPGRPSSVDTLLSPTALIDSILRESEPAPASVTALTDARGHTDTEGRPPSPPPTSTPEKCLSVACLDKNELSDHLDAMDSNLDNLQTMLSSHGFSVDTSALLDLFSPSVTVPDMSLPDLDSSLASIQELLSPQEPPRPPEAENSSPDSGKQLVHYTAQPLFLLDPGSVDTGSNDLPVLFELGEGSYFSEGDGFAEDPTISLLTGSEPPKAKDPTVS
# In short: as §1
# SPIC = target: T2, SPIC (Homo sapiens, UniProt Q8N5J4 1-248); details: protein: recombinant; tags: N-terminal GST; dsDNA, one strand shown
# T2 sequence: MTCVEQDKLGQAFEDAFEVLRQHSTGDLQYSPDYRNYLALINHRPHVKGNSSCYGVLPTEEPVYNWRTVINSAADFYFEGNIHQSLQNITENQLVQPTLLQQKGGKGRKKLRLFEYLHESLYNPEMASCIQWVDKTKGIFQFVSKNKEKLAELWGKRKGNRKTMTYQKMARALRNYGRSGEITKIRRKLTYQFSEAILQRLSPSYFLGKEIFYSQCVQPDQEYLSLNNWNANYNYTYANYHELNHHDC
# In short: as §1
# ELF4 = ELF4 (Homo sapiens, UniProt Q99607 1-663); details: protein: recombinant; tags: N-terminal GST; dsDNA, one strand shown
# Sequence of ELF4 (Q99607 whole entry): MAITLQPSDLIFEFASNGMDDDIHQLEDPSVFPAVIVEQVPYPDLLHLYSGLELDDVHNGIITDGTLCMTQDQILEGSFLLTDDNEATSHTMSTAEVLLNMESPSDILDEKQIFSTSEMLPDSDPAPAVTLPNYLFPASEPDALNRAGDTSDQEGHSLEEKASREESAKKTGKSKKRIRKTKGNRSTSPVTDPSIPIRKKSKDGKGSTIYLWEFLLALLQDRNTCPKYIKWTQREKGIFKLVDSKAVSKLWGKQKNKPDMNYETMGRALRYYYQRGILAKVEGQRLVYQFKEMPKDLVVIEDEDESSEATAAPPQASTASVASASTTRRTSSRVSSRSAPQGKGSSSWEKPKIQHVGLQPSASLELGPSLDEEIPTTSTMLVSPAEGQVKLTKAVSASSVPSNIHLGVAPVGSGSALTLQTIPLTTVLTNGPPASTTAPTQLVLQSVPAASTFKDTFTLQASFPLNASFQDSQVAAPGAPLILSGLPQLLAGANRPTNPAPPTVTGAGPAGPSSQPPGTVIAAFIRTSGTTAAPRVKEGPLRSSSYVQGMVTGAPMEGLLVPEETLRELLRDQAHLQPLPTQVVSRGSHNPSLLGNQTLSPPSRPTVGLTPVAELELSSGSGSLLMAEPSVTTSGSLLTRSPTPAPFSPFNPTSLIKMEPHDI
# In short: as §1
# ELK4 = target: T3, ELK4 (Homo sapiens, UniProt P28324-2 1-405); details: protein: recombinant; tags: N-terminal GST; dsDNA, one strand shown
# T3 sequence: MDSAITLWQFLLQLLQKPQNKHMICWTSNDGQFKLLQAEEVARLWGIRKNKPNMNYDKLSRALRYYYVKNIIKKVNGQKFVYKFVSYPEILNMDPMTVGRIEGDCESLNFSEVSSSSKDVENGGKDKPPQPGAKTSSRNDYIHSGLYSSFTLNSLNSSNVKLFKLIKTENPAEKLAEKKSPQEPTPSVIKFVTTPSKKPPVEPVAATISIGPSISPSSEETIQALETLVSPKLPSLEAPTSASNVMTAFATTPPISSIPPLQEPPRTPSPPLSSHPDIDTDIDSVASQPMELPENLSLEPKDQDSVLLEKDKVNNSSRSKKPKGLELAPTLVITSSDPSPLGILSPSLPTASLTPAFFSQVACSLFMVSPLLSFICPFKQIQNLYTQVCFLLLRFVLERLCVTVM
# In short: as §1
# ETV2 = target: T4, ETV2 (Homo sapiens, UniProt O00321 1-342); details: protein: recombinant; tags: N-terminal GST; dsDNA, one strand shown
# T4 sequence: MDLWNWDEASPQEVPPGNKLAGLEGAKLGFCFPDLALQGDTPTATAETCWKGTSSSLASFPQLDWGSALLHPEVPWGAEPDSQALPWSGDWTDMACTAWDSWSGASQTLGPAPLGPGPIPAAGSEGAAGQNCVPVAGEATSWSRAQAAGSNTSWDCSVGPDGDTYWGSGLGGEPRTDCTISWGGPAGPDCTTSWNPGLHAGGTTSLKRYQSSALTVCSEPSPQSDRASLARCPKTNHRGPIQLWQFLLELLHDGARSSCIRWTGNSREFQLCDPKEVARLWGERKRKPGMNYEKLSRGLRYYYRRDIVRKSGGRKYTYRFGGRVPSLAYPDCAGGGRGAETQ
# In short: as §1
# ELF3 = target: T5, ELF3 (Homo sapiens, UniProt P78545 1-371); details: protein: recombinant; tags: N-terminal GST; dsDNA, one strand shown
# T5 sequence: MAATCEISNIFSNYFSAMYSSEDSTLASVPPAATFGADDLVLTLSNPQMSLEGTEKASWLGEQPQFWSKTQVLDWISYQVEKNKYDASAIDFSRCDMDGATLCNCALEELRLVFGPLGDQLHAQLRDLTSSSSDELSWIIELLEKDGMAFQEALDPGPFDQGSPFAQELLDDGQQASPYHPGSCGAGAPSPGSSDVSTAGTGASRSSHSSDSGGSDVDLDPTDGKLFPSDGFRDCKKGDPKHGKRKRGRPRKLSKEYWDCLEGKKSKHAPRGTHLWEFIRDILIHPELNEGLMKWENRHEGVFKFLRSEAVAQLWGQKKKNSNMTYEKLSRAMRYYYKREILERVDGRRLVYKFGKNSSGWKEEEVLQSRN
# In short: as §1
# CRX = CRX (Homo sapiens, UniProt O43186 1-299); details: protein: recombinant; tags: N-terminal GST; dsDNA, one strand shown
# Sequence of CRX (O43186 whole entry): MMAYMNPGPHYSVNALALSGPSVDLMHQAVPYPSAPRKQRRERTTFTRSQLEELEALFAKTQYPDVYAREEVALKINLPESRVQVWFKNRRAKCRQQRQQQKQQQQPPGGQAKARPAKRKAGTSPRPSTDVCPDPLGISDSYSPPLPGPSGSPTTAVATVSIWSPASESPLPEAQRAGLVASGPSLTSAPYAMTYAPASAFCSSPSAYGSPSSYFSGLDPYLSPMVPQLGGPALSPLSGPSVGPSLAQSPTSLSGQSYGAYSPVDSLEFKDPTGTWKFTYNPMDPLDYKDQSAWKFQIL
# In short: as §1
# ETV1 = ETV1 (Homo sapiens, UniProt P50549 1-477); details: protein: recombinant; tags: N-terminal GST; dsDNA, one strand shown
# Sequence of ETV1 (P50549 whole entry): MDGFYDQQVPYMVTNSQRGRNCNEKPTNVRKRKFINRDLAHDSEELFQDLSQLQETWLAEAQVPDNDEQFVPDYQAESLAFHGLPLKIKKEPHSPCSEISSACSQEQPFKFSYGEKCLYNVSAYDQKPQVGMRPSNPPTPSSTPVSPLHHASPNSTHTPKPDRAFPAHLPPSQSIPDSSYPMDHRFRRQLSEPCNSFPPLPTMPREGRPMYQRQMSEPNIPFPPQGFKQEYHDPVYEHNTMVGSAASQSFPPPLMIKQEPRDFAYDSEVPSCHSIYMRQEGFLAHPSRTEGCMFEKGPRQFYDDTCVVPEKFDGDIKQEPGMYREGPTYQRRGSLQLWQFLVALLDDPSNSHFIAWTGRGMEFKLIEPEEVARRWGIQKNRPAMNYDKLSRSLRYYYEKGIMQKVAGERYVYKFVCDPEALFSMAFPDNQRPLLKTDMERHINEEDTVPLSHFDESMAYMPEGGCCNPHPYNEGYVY
# In short: as §1
# ERF = target: T6, ERF (Homo sapiens, UniProt P50548 1-548); details: protein: recombinant; tags: N-terminal GST; dsDNA, one strand shown
# T6 sequence: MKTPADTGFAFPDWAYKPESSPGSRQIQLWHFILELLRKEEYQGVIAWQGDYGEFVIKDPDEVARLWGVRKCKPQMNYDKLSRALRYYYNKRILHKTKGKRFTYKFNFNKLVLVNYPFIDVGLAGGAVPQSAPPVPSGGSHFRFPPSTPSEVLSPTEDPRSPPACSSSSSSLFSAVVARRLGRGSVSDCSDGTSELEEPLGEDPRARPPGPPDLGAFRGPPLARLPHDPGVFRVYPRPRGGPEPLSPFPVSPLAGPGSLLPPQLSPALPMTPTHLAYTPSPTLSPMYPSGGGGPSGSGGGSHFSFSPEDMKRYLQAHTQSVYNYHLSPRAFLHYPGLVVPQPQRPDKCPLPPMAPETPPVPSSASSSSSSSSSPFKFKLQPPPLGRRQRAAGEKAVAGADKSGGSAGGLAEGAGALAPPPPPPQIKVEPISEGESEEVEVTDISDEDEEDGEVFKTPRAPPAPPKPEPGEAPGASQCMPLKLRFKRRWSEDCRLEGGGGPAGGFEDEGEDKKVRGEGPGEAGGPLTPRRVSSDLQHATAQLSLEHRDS
# In short: as §1
# ETV3L = target: T7, ETV3L (Homo sapiens, UniProt Q6ZN32 1-361); details: protein: recombinant; tags: N-terminal GST; dsDNA, one strand shown
# T7 sequence: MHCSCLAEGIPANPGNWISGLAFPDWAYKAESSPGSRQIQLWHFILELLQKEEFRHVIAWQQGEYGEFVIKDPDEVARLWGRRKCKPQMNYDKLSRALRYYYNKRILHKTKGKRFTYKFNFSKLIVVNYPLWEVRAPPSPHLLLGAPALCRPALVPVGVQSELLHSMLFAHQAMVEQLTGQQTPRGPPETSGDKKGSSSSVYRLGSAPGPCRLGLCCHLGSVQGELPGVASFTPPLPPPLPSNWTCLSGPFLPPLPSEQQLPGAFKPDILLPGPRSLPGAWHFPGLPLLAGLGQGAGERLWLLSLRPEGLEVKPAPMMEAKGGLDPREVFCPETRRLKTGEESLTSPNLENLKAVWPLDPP
# In short: as §1
# ETS2 = target: T8, ETS2 (Homo sapiens, UniProt P15036 1-469); details: protein: recombinant; tags: N-terminal GST; dsDNA, one strand shown
# T8 sequence: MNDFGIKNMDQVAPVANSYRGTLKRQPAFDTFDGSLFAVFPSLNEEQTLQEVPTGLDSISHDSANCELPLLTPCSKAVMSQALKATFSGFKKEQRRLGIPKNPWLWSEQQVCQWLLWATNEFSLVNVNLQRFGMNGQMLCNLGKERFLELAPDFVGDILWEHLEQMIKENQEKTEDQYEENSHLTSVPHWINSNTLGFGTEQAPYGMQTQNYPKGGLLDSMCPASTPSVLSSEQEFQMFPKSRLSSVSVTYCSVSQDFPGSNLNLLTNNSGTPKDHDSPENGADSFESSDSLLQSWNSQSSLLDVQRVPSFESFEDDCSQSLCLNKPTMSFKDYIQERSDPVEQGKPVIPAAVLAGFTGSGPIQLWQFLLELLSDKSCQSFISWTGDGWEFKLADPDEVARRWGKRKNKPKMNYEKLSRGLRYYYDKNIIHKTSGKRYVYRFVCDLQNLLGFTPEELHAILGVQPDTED
# In short: as §1
# SPDEF = target: T9, SPDEF (Homo sapiens, UniProt O95238 1-335); details: protein: recombinant; tags: N-terminal GST; dsDNA, one strand shown
# T9 sequence: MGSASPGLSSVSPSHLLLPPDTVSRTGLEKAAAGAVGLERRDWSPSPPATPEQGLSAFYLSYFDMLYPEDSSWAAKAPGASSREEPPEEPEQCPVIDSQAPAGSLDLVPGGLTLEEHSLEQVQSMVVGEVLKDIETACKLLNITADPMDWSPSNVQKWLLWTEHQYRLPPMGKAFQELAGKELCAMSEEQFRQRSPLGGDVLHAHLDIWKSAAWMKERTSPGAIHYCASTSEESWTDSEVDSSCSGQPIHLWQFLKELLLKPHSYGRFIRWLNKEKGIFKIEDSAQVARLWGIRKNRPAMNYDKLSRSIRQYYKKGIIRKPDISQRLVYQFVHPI
# In short: as §1
# ETV7 = target: T10, ETV7 (Homo sapiens, UniProt Q9Y603 1-341); details: protein: recombinant; tags: N-terminal GST; dsDNA, one strand shown
# T10 sequence: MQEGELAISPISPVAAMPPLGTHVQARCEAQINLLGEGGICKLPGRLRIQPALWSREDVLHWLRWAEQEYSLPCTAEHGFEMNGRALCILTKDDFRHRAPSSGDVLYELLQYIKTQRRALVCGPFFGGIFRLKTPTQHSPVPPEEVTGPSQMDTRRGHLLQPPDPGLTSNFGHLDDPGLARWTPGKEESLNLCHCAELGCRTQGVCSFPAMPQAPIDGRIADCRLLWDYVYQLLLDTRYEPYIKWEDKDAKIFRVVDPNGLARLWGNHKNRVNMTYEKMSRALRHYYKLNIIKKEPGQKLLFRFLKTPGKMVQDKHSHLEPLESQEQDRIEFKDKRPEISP
# In short: as §1
# ELF5 = target: T11, ELF5 (Homo sapiens, UniProt Q9UKW6-2 1-255); details: protein: recombinant; tags: N-terminal GST; dsDNA, one strand shown
# T11 sequence: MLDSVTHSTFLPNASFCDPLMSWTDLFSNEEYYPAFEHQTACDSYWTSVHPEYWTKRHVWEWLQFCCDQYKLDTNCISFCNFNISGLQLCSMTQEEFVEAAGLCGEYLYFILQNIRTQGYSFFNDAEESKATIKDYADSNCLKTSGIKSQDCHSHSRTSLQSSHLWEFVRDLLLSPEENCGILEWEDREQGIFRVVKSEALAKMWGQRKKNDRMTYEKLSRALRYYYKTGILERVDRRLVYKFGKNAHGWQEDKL
# In short: as §1
# ETV3 = target: T12, ETV3 (Homo sapiens, UniProt P41162-2 1-143); details: protein: recombinant; tags: N-terminal GST; dsDNA, one strand shown
# T12 sequence: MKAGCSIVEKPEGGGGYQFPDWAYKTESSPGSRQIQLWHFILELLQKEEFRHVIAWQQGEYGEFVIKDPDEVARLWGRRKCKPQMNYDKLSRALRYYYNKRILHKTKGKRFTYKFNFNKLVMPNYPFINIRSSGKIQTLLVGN
# In short: as §1
# ETV6 = ETV6 (Homo sapiens, UniProt P41212 1-452); details: protein: recombinant; tags: N-terminal GST; dsDNA, one strand shown
# Sequence of ETV6 (P41212 whole entry): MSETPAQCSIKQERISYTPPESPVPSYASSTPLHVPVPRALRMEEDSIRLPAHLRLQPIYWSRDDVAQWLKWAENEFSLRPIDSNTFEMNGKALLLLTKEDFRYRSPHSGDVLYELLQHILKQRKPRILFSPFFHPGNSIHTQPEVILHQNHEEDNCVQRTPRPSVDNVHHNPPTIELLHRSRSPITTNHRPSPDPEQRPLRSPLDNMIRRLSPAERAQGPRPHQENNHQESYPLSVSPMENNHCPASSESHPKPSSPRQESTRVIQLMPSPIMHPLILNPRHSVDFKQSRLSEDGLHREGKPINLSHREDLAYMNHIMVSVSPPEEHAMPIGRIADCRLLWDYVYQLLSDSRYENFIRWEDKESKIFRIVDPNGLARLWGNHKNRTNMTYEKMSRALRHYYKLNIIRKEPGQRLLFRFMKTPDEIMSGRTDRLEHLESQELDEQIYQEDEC
# In short: as §1
sequence,measurement,setting,value
CTTCCG,binding signal,FEV,"10.5 fold enrichment (6-mer frequency, TF over GST control)"
same,binding signal,ETV5,"8.45 fold enrichment (6-mer frequency, TF over GST control)"
same,binding signal,HSF1,"1.57 fold enrichment (6-mer frequency, TF over GST control)"
same,binding signal,SPIC,"7.54 fold enrichment (6-mer frequency, TF over GST control)"
same,binding signal,ELF4,"7.4 fold enrichment (6-mer frequency, TF over GST control)"
same,binding signal,ELK4,"6.22 fold enrichment (6-mer frequency, TF over GST control)"
same,binding signal,ETV2,"7.7 fold enrichment (6-mer frequency, TF over GST control)"
same,binding signal,ELF3,"6.78 fold enrichment (6-mer frequency, TF over GST control)"
same,binding signal,CRX,"1.27 fold enrichment (6-mer frequency, TF over GST control)"
same,binding signal,ETV1,"7.97 fold enrichment (6-mer frequency, TF over GST control)"
same,binding signal,ERF,"6.13 fold enrichment (6-mer frequency, TF over GST control)"
same,binding signal,ETV3L,"7.08 fold enrichment (6-mer frequency, TF over GST control)"
same,binding signal,ETS2,"8.04 fold enrichment (6-mer frequency, TF over GST control)"
same,binding signal,SPDEF,"7.63 fold enrichment (6-mer frequency, TF over GST control)"
same,binding signal,ETV7,"7.48 fold enrichment (6-mer frequency, TF over GST control)"
same,binding signal,ELF5,"11.4 fold enrichment (6-mer frequency, TF over GST control)"
same,binding signal,ETV3,"8.47 fold enrichment (6-mer frequency, TF over GST control)"
same,binding signal,ETV6,"9.62 fold enrichment (6-mer frequency, TF over GST control)"
